Data on 14 molecules can be found in PubChem BioAssay (NCI).

Test systems include DU-145 prostate; K-562 leukemia; MALME-3M melanoma; MDA-MB-231 breast; RXF 393 renal; SF-268 CNS; SF-295 CNS; SF-539 CNS; UACC-257 melanoma; M14 melanoma.
What all share (test): NCI-60 one-dose screen, 48 h (100 = growth as untreated, 0 = no growth, -100 = all killed)
Details in all cases: 10 µM unless noted

The structures appear in SMILES notation. Values joined by “and” are separate entries in the source; they are usually repeats but may differ in a detail not shown here. Equal entries are not always repeated. About 83,000 compounds went through this panel and 20% of them were active in at least one assay; those are over-represented in the sample as a whole.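 Method: cells in 96-well plates; compound added at one concentration; 48 h incubation; percent growth measured; values under 10 scored active.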 Active and inactive are the calls of the source.

Consider `CC1CC(O)CC(C)(C)C1.CC1CC(O)CC(C)(C)C1.CC1CC(O)CC(C)(C)C1.CC1CC(O)CC(C)(C)C1.[Ti]` (stereo not drawn), for which the growth in the assay with DU-145 prostate is 121% (inactive); with K-562 leukemia, 98.2% (inactive); in the assay with MALME-3M melanoma, 103% (inactive); with MDA-MB-231 breast, 96.2% (inactive); in the assay with RXF 393 renal it was 112% (inactive); with SF-268 CNS it was 115% (inactive). Further, the growth was 102% (inactive) in the assay on SF-295 CNS, 107% (inactive) in the assay on SF-539 CNS, 113% (inactive) in the assay on UACC-257 melanoma and 96% (inactive) in the assay with M14 melanoma.

For `CCCC(=O)OCC(COC(=O)CCC)OC(=O)CCC`, the growth is 111% (inactive) in the assay on DU-145 prostate; 97.7% (inactive) in the assay on K-562 leukemia; 107% (inactive) in the assay with MALME-3M melanoma; 109% (inactive) in the assay with MDA-MB-231 breast; 110% (inactive) in the assay with RXF 393 renal; 104% (inactive) with SF-268 CNS. Further, the growth with SF-295 CNS is 99.9% (inactive); with SF-539 CNS, 103% (inactive); in the assay with UACC-257 melanoma, 95.5% (inactive); with M14 melanoma, 102% (inactive).

On to `CCOC(=O)C1=CC(=O)CC(C)(C)O1`, for which the growth in the assay with DU-145 prostate is 123% (inactive) and 110% (inactive); in the assay on K-562 leukemia, 42% (inactive) and 104% (inactive); with MALME-3M melanoma, 112% (inactive) and 110% (inactive); with MDA-MB-231 breast, 114% (inactive) and 106% (inactive); in the assay on RXF 393 renal, 118% (inactive) and 114% (inactive); in the assay with SF-268 CNS it was 108% (inactive) and 103% (inactive). The growth in the assay with SF-295 CNS is 125% (inactive) and 114% (inactive); in the assay with SF-539 CNS, 110% (inactive) and 109% (inactive); in the assay with UACC-257 melanoma it was 106% (inactive) and 95.7% (inactive); with M14 melanoma, 99.6% (inactive) and 112% (inactive).

For `O=C1C=CC[C@H](/C=C/c2ccccc2)O1`, the growth in the assay on DU-145 prostate is -3.41% (active) and 0.622% (active); with K-562 leukemia, 14.6% (inactive) and -20.2% (active); in the assay on MALME-3M melanoma, 61.9% (inactive) and 55.5% (inactive); in the assay on MDA-MB-231 breast it was 55.6% (inactive) and 36.6% (inactive); in the assay on SF-268 CNS it was 7.78% (active) and 7.94% (active); in the assay on SF-295 CNS it was -0.286% (active) and 0.195% (active). Further, the growth in the assay on SF-539 CNS was 13.2% (inactive) and -60.2% (active); in the assay with UACC-257 melanoma it was 47% (inactive) and 15.3% (inactive); in the assay on M14 melanoma, 53.7% (inactive) and 27.8% (inactive).

For the molecule `CC1NC(C)c2ccc3ccccc3c2O1` (stereo not drawn), the growth in the assay on DU-145 prostate is 104% (inactive); in the assay with K-562 leukemia, 104% (inactive); in the assay with MALME-3M melanoma, 119% (inactive); with MDA-MB-231 breast, 110% (inactive); in the assay with RXF 393 renal, 120% (inactive); in the assay with SF-268 CNS, 101% (inactive). Moreover, the growth is 116% (inactive) with SF-295 CNS, 102% (inactive) with SF-539 CNS, 99.4% (inactive) in the assay on UACC-257 melanoma and 92.5% (inactive) in the assay on M14 melanoma.

Turning to `Cn1c(N)c(N=O)c(=O)n(C)c1=O`, the growth was 108% (inactive) and 102% (inactive) in the assay on DU-145 prostate; 86.8% (inactive) and 108% (inactive) in the assay on K-562 leukemia; 115% (inactive) and 90.9% (inactive) in the assay on MALME-3M melanoma; 108% (inactive) and 98.7% (inactive) in the assay on MDA-MB-231 breast; 170% (inactive) and 109% (inactive) in the assay with RXF 393 renal; 94.6% (inactive) and 90.7% (inactive) in the assay on SF-268 CNS. Besides, the growth is 105% (inactive) and 103% (inactive) in the assay on SF-295 CNS; 107% (inactive) and 100% (inactive) in the assay with SF-539 CNS; 101% (inactive) with UACC-257 melanoma; 100% (inactive) and 96.7% (inactive) in the assay on M14 melanoma.

Turning to `Oc1ccc(O)c(-c2ccccc2)c1`, the growth is 77.6% (inactive) with DU-145 prostate; 30.4% (inactive) in the assay with K-562 leukemia; 84.6% (inactive) with MALME-3M melanoma; 66% (inactive) in the assay with MDA-MB-231 breast; 73.8% (inactive) in the assay on RXF 393 renal; 53.7% (inactive) in the assay with SF-268 CNS. Besides, the growth was 17.7% (inactive) with SF-295 CNS, 46.3% (inactive) in the assay on SF-539 CNS, 88.4% (inactive) with UACC-257 melanoma and 65.9% (inactive) in the assay on M14 melanoma.

Consider `N#Cc1ccc(/C=C/C(=O)c2ccccc2)cc1`, for which the growth with DU-145 prostate is 80.8% (inactive) and 102% (inactive); in the assay with K-562 leukemia, -35.8% (active) and 6.11% (active); with MALME-3M melanoma it was 89.2% (inactive) and 110% (inactive); in the assay on MDA-MB-231 breast, 103% (inactive); in the assay with SF-268 CNS it was 101% (inactive); in the assay with SF-295 CNS, 93.7% (inactive) and 118% (inactive). In addition, the growth in the assay with SF-539 CNS was 103% (inactive) and 110% (inactive); in the assay with UACC-257 melanoma, 80% (inactive) and 114% (inactive); in the assay with M14 melanoma it was 98.6% (inactive) and 102% (inactive).

Turning to `CC1OS(=O)OC1C` (stereo not drawn), the growth with DU-145 prostate was 113% (inactive) and 102% (inactive); in the assay on K-562 leukemia, 82.6% (inactive) and 110% (inactive); in the assay on MALME-3M melanoma, 107% (inactive) and 91% (inactive); in the assay on MDA-MB-231 breast, 109% (inactive); with RXF 393 renal it was 99.4% (inactive) and 104% (inactive); with SF-268 CNS it was 110% (inactive). The growth in the assay with SF-295 CNS was 100% (inactive); with SF-539 CNS it was 97.4% (inactive) and 99.1% (inactive); in the assay with UACC-257 melanoma, 99.8% (inactive) and 94.2% (inactive); in the assay on M14 melanoma, 99.1% (inactive) and 102% (inactive).

For `Cc1c(O)nc(N)[nH]c1=O`, the growth in the assay with DU-145 prostate is 119% (inactive); with K-562 leukemia, 118% (inactive); in the assay with MALME-3M melanoma, 109% (inactive); in the assay with MDA-MB-231 breast it was 104% (inactive); in the assay with RXF 393 renal, 118% (inactive); in the assay on SF-268 CNS, 123% (inactive). Moreover, the growth with SF-295 CNS is 97.4% (inactive); in the assay on SF-539 CNS it was 106% (inactive); in the assay on UACC-257 melanoma it was 105% (inactive); with M14 melanoma, 98.5% (inactive).

As to `COCCNC(C)=O`, the growth in the assay with DU-145 prostate is 112% (inactive); with K-562 leukemia, 105% (inactive); in the assay on MALME-3M melanoma, 114% (inactive); in the assay on MDA-MB-231 breast, 99.2% (inactive); in the assay on RXF 393 renal it was 104% (inactive); in the assay on SF-268 CNS, 101% (inactive). Further, the growth in the assay with SF-295 CNS was 96.3% (inactive); in the assay on SF-539 CNS, 99.5% (inactive); with UACC-257 melanoma, 112% (inactive); in the assay with M14 melanoma, 109% (inactive).

Turning to `O=c1[nH]c(=S)[nH]n1C(=S)n1[nH]c(=S)[nH]c1=O`, the growth in the assay with DU-145 prostate was 110% (inactive); in the assay with K-562 leukemia, 98.8% (inactive); with MALME-3M melanoma it was 102% (inactive); with MDA-MB-231 breast, 111% (inactive); with RXF 393 renal, 95.6% (inactive); with SF-268 CNS it was 103% (inactive). The growth was 97.8% (inactive) in the assay on SF-295 CNS, 110% (inactive) in the assay on SF-539 CNS, 108% (inactive) in the assay on UACC-257 melanoma and 105% (inactive) in the assay on M14 melanoma.

`CC(=O)C[n+]1ccccc1Sc1ccc(Cl)cc1`: the growth is 95% (inactive) with DU-145 prostate; 90.9% (inactive) with K-562 leukemia; 97.1% (inactive) in the assay on MALME-3M melanoma; 52.3% (inactive) in the assay with MDA-MB-231 breast; 109% (inactive) in the assay on RXF 393 renal; 74.9% (inactive) in the assay with SF-268 CNS. For the same molecule, the growth in the assay with SF-295 CNS was 82.9% (inactive); with SF-539 CNS, 68.8% (inactive); with UACC-257 melanoma it was 99% (inactive); in the assay with M14 melanoma, 99.3% (inactive).

For the molecule `CCC(C)(O)CCC(C)(O)CC` (stereo not drawn), the growth was 105% (inactive) with DU-145 prostate; 99.3% (inactive) in the assay with K-562 leukemia; 93.6% (inactive) in the assay on MALME-3M melanoma; 109% (inactive) with MDA-MB-231 breast; 130% (inactive) in the assay with RXF 393 renal; 99.2% (inactive) in the assay with SF-268 CNS. Further, the growth with SF-295 CNS is 102% (inactive); with SF-539 CNS, 103% (inactive); with UACC-257 melanoma, 106% (inactive); in the assay on M14 melanoma, 103% (inactive).
